We go through 38 molecules from the supplement of paper PMC6763611.

Where only a bound is given, the exact number is not on record here.

One assay has as its system Plasmodium falciparum NF54. The experiment in a line: growth inhibition relative to untreated control; higher = more inhibition. As to conditions: 1 µM; MM + chorismate end-products (CM screening medium); 72 h. The essentials:
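Two media were used: minimal RPMI, and minimal RPMI carrying the chorismate end-products folate, pABA, pHBA, tyrosine, phenylalanine and tryptophan at 2.2 μM, 7.3 μM, 7.3 μM, 111 μM and 90 μM for the first five. In these media, P. falciparum NF54 ring stages (1% hematocrit, 1% parasitemia, 100 μL/well) were exposed in dark 96-well half-area plates to a single 5 μM or 1 μM test-compound dose for 72 h at 37 °C. Growth inhibition was then assessed with SYBR Green against untreated wells, subtracting background from uninfected erythrocytes.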
As for `NS(=O)(=O)c1cccc(-c2ccc3ncc(N4CCOCC4)nc3c2)c1`, the growth inhibition turned out to be 47%.
Still for that read-out and setting: in the case of `COc1cncc(-c2cncc(N3CCN(c4ccncc4)CC3)n2)c1` it was over 100%.
Same read-out and setting: in the case of `CCN(CC)C(=O)N1CCN(C)CC1` it was 31.7%; in that of `COc1cc(NC(C)CCCN)c2ncccc2c1` (stereo unspecified), 51.1%.
Same read-out and setting: in the case of `c1ccc(-c2cc(N3CCCCC3)c3ccccc3n2)nc1` it was 3.57%; in that of `O=C(NCCc1ccn(-c2ccccc2)n1)C1CCCCC1`, 13.1%; in that of `O=C(Nc1ccc(F)c(-c2nc3cc(-c4ccccc4)cnc3[nH]2)c1)N1CCCC1`, 17.5%.
Turning to `O=C(c1ccc(NCCO)cc1)C1C[C@H]1c1ccc(Cl)cc1` (stereo partly specified), the growth inhibition amounted to 71%.
On the same count and under the same terms, the same measure for `CCCCS(=O)(=O)Nc1ccc2cnn(C)c2c1`: 3.73%.
With `COC(=O)c1c(NC(=O)c2c(F)c(F)c(F)c(F)c2F)sc2c1CCCCC2`, the growth inhibition was determined as 26.9%.
On the same count and under the same terms, in the case of `CCCn1c(NC(=O)c2ccc3ccccc3n2)nc2ccccc21` it was 38.2%; in that of `CC(c1cc(Cl)cc(Cl)c1)N(C)c1ncc2c(N)nc(N)nc2n1` (stereo unspecified), 54.9%; in that of `COc1ccc(C2=NN(C3CCCCCC3)C(=O)C2(C)C)cc1OCCCCOc1ccc(-c2nn[nH]n2)cc1`, 36.5%.
Still for that read-out and setting: the same measure for `CC(C)NCC(=O)Nc1cccc(C(=O)Nc2cccc(C(F)(F)F)c2)c1`: 72.4%; for `O=C(Nc1ccc(N2CCNCC2)cc1)c1ccn2ncc(-c3cccc(Cl)c3)c2n1`: over 100%.
Regarding `Cc1ccc(S(=O)(=O)N2CCN(C(=O)c3cc(-c4ccccc4)n[nH]3)CC2)cc1`, the growth inhibition stood at 94.2%.
For `CCc1ccccc1-n1c(C)cn2c3c(=O)n(C(C(=O)OC)C(C)C)c(=O)n(C)c3nc12` (stereo unspecified), the growth inhibition came out at 72.6%.
On the same count and under the same terms, in the case of `N#Cc1ccc(-c2cnc(N)c(-c3ccc(C(N)=O)cc3)n2)cc1` it was 99.3%; in that of `Cc1nc(-c2ccccn2)nc(N2CCC(Cc3ccccc3)C2)c1Cl` (stereo unspecified), 52.8%.
For the molecule `Cc1ccc2c(c1C)NC(=O)C21NN=C(c2ccccc2)S1` (stereo unspecified), the growth inhibition worked out at 95.4%.
On to `O=C(c1ccco1)N(CCCn1ccnc1)c1nc2c(Cl)cccc2s1`, for which the growth inhibition was 13.2%.
Still for that read-out and setting: the same measure for `O=C(Nc1nc(-c2ccccn2)cs1)c1cncn1-c1ccccc1`: 25.9%; for `COc1ccccc1C(C)NCC(=O)Nc1cc(C(F)(F)F)ccc1Cl` (stereo unspecified): 86.1%.
In the case of `O=C(C(Cc1c[nH]c2ccccc12)NS(=O)(=O)c1ccc(Cl)cc1)N1CCCCC1` (stereo unspecified), the growth inhibition was 58%.
As for `CC(C)=CCC/C(C)=C/CNCCNC1C2CC3CC(C2)CC1C3` (stereo unspecified), the growth inhibition was found to be 88.5%.
The same measure, in the same setting: the same measure for `COc1nc2ccc(Br)cc2cc1[C@@H](c1ccccc1)[C@@](O)(CCN(C)C)c1cccc2ccccc12`: 73.2%; for `CC(C)(C)n1nc(-c2ccccc2)c2c(N)ncnc21`: 20.8%; for `CCCS(=O)(=O)N1CCC(CO)(Cc2ccccc2C(F)(F)F)CC1`: 46.8%.
Same read-out and setting: in the case of `c1ccc(-c2nc(NC3CCCCC3)cc(C3CC3)n2)nc1` it was 80.6%.
On the same count and under the same terms, the same measure for `Cn1ccnc1CNCCS(=O)(=O)c1cccc(Nc2ccc(-c3cccc(F)c3)cn2)c1`: under 0%; for `Cc1nnc(NCc2cccc(Cl)c2)c2ccccc12`: 37.2%.
For the molecule `CCc1ccc(C(NCc2nc(N)nc(N(C)C)n2)C(C)C)cc1` (stereo unspecified), the growth inhibition worked out at 9.14%.
Same read-out and setting: in the case of `CC(=O)Oc1ccccc1C(=O)Nc1ncc([N+](=O)[O-])s1` it was under 0%.
Still for that read-out and setting: the same measure for `CCC(NC(=O)c1ccccc1NC(=O)c1ccc(C)cc1)C(=O)OC` (stereo unspecified): 97.3%; for `CC(C)C(C(=O)Nc1ccc(S(=O)(=O)N(C)C)cc1)c1ccc(Cl)cc1` (stereo unspecified): 96.6%.
The same measure, in the same setting: the same measure for `COc1cc(C(F)(F)F)nc2ccc(C)c(N)c12`: under 0%; for `CCOc1ccccc1C(=O)Nc1cccc(-c2nc3ncccn3c2C)c1`: 75.8%.
Regarding `Cc1cc(NC(=O)c2ccc(Oc3ccc(Cl)cc3O)o2)no1`, the growth inhibition is 8.1%.

Staying with this assay, now noted: 1 µM; minimal medium (MM); 72 h.
Regarding `NS(=O)(=O)c1cccc(-c2ccc3ncc(N4CCOCC4)nc3c2)c1`, the growth inhibition stood at 71%.
Same read-out and setting: in the case of `COc1cncc(-c2cncc(N3CCN(c4ccncc4)CC3)n2)c1` it was over 100%; in that of `CCN(CC)C(=O)N1CCN(C)CC1`, 2.45%; in that of `COc1cc(NC(C)CCCN)c2ncccc2c1` (stereo unspecified), 54.5%.
The same measure, in the same setting: in the case of `c1ccc(-c2cc(N3CCCCC3)c3ccccc3n2)nc1` it was under 0%; in that of `O=C(NCCc1ccn(-c2ccccc2)n1)C1CCCCC1`, 20.1%.
On the same count and under the same terms, in the case of `O=C(Nc1ccc(F)c(-c2nc3cc(-c4ccccc4)cnc3[nH]2)c1)N1CCCC1` it was 25.6%; in that of `O=C(c1ccc(NCCO)cc1)C1C[C@H]1c1ccc(Cl)cc1` (stereo partly specified), 98.1%.
As to `CCCCS(=O)(=O)Nc1ccc2cnn(C)c2c1`, the growth inhibition was under 0%.
Same read-out and setting: the same measure for `COC(=O)c1c(NC(=O)c2c(F)c(F)c(F)c(F)c2F)sc2c1CCCCC2`: 25.7%; for `CCCn1c(NC(=O)c2ccc3ccccc3n2)nc2ccccc21`: 20.1%; for `CC(c1cc(Cl)cc(Cl)c1)N(C)c1ncc2c(N)nc(N)nc2n1` (stereo unspecified): 91.6%.
Take `COc1ccc(C2=NN(C3CCCCCC3)C(=O)C2(C)C)cc1OCCCCOc1ccc(-c2nn[nH]n2)cc1`: the growth inhibition was found to be 34.6%.
In turn, `CC(C)NCC(=O)Nc1cccc(C(=O)Nc2cccc(C(F)(F)F)c2)c1` yielded a growth inhibition of 83.1%.
Same read-out and setting: in the case of `O=C(Nc1ccc(N2CCNCC2)cc1)c1ccn2ncc(-c3cccc(Cl)c3)c2n1` it was over 100%; in that of `Cc1ccc(S(=O)(=O)N2CCN(C(=O)c3cc(-c4ccccc4)n[nH]3)CC2)cc1`, 87.1%.
Still for that read-out and setting: the same measure for `CCc1ccccc1-n1c(C)cn2c3c(=O)n(C(C(=O)OC)C(C)C)c(=O)n(C)c3nc12` (stereo unspecified): 83%; for `N#Cc1ccc(-c2cnc(N)c(-c3ccc(C(N)=O)cc3)n2)cc1`: over 100%.
The same measure, in the same setting: in the case of `Cc1nc(-c2ccccn2)nc(N2CCC(Cc3ccccc3)C2)c1Cl` (stereo unspecified) it was 3.18%.
`Cc1ccc2c(c1C)NC(=O)C21NN=C(c2ccccc2)S1` (stereo unspecified): the growth inhibition turned out to be 89.4%.
On the same count and under the same terms, the same measure for `O=C(c1ccco1)N(CCCn1ccnc1)c1nc2c(Cl)cccc2s1`: 22.3%.
With `O=C(Nc1nc(-c2ccccn2)cs1)c1cncn1-c1ccccc1`, the growth inhibition came out at 7.24%.
`COc1ccccc1C(C)NCC(=O)Nc1cc(C(F)(F)F)ccc1Cl` (stereo unspecified) registered a growth inhibition of 85.5%.
For `O=C(C(Cc1c[nH]c2ccccc12)NS(=O)(=O)c1ccc(Cl)cc1)N1CCCCC1` (stereo unspecified), the growth inhibition worked out at 56.9%.
Still for that read-out and setting: the same measure for `CC(C)=CCC/C(C)=C/CNCCNC1C2CC3CC(C2)CC1C3` (stereo unspecified): 92.6%; for `COc1nc2ccc(Br)cc2cc1[C@@H](c1ccccc1)[C@@](O)(CCN(C)C)c1cccc2ccccc12`: 77.4%; for `CC(C)(C)n1nc(-c2ccccc2)c2c(N)ncnc21`: 20.3%.
Molecule `CCCS(=O)(=O)N1CCC(CO)(Cc2ccccc2C(F)(F)F)CC1` displayed a growth inhibition of 69.6%.
Same read-out and setting: in the case of `c1ccc(-c2nc(NC3CCCCC3)cc(C3CC3)n2)nc1` it was 56.8%; in that of `Cn1ccnc1CNCCS(=O)(=O)c1cccc(Nc2ccc(-c3cccc(F)c3)cn2)c1`, under 0%.
For `Cc1nnc(NCc2cccc(Cl)c2)c2ccccc12`, the growth inhibition amounted to 4.12%.
The same measure, in the same setting: in the case of `CCc1ccc(C(NCc2nc(N)nc(N(C)C)n2)C(C)C)cc1` (stereo unspecified) it was under 0%; in that of `CC(=O)Oc1ccccc1C(=O)Nc1ncc([N+](=O)[O-])s1`, 4.44%.
Same read-out and setting: in the case of `CCC(NC(=O)c1ccccc1NC(=O)c1ccc(C)cc1)C(=O)OC` (stereo unspecified) it was 96.2%; in that of `CC(C)C(C(=O)Nc1ccc(S(=O)(=O)N(C)C)cc1)c1ccc(Cl)cc1` (stereo unspecified), 94.8%; in that of `COc1cc(C(F)(F)F)nc2ccc(C)c(N)c12`, 30.2%.
For `CCOc1ccccc1C(=O)Nc1cccc(-c2nc3ncccn3c2C)c1`, the growth inhibition was found to be 76.7%.
The same measure, in the same setting: the same measure for `Cc1cc(NC(=O)c2ccc(Oc3ccc(Cl)cc3O)o2)no1`: 27.1%.
